# Test results published in the supplement of paper PMC12808144.
# Values without a mark were called inactive.
# System: Mel-DCC-11
# Assay: cell viability relative to DMSO control (fraction of DMSO control); higher = less cytotoxic, active = 0.5 or less
# Details: 1 µM; 120 h
# Outline: (§1)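 Luminescence from ATPlite 1step was read after 120 h in 384-well plates carrying 315 approved anti-cancer drugs (TargetMol), acoustically pre-spotted to give 1 µM in duplicate. Cells were seeded in 40 µl per well: 2500/well NHEM-hTERT immortalized melanocytes and 1500/well patient-derived Mel-DCC-11 and Mel-DCC-11-R, its resistant subline, which was assayed alone and with 8 µM of its selecting drug. Viability was normalised to vehicle-treated controls and averaged across duplicate wells.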
row,SMILES,cell viability
1,CC(C)(S)[C@@H](N)C(=O)O [Artamine],1.22
2,CC1=C(CC(=O)O)c2cc(F)ccc2/C1=C\c1ccc(S(C)=O)cc1 (centres undefined) [Sulindac],0.701
3,C/C=C1/NC(=O)[C@H]2CSSCC/C=C/[C@H](CC(=O)N[C@H](C(C)C)C(=O)N2)OC(=O)[C@H](C(C)C)NC1=O [Romidepsin],0.0954 (active)
4,CC(COc1ccccc1)N(CCCl)Cc1ccccc1.Cl (centres undefined) [Phenoxybenzamine hydrochloride],1.18
5,Cn1nnc2c(C(N)=O)ncn2c1=O [Temozolomide],0.893
6,CN(C)CCOc1ccc(/C(=C(/CCCl)c2ccccc2)c2ccccc2)cc1 [Toremifene],1.1
7,COc1ccc(C[C@H](N)C(=O)N[C@H]2[C@@H](O)[C@H](n3cnc4c(N(C)C)ncnc43)O[C@@H]2CO)cc1.Cl.Cl [Puromycin dihydrochloride],0.246 (active)
8,CN(C)CCOc1ccc(/C(=C(/CCCl)c2ccccc2)c2ccccc2)cc1.O=C(O)CC(O)(CC(=O)O)C(=O)O [Toremifene citrate],1.61
9,CC(C)(CO)c1cc2cc(NC(=O)C3(c4ccc5c(c4)OC(F)(F)O5)CC3)c(F)cc2n1C[C@@H](O)CO,1.01
10,CC/C(=C(\c1ccc(O)cc1)c1ccc(OCCNC)cc1)c1ccccc1 [(E/Z)-Endoxifen],1.05
11,CCc1cnn2c(NCc3ccc[n+]([O-])c3)cc(N3CCCC[C@H]3CCO)nc12 [Dinaciclib],0.0557 (active)
12,Cc1nc(Nc2ncc(C(=O)Nc3c(C)cccc3Cl)s2)cc(N2CCN(CCO)CC2)n1.O [Dasatinib monohydrate],1.22
13,Cc1cc(Nc2ncc(Cl)c(Nc3ccccc3S(=O)(=O)C(C)C)n2)c(OC(C)C)cc1C1CCNCC1,0.955

# System: NHEM-hTERT
# Assay: as above
# Details: 1 µM; 120 h
# Outline: as §1
row,SMILES,cell viability
1,CS(=O)(=O)CCNCc1ccc(-c2ccc3ncnc(Nc4ccc(OCc5cccc(F)c5)c(Cl)c4)c3c2)o1.Cc1ccc(S(=O)(=O)O)cc1.Cc1ccc(S(=O)(=O)O)cc1 [Lapatinib Ditosylate],1.13
2,CCN1CCN(Cc2ccc(Nc3ncc(F)c(-c4cc(F)c5nc(C)n(C(C)C)c5c4)n3)nc2)CC1 [Abemaciclib],0.921
3,S=c1nc[nH]c2nc[nH]c12 [Mercaptopurine],1.07
4,Nc1nc(F)nc2c1ncn2[C@@H]1O[C@H](COP(=O)(O)O)[C@@H](O)[C@@H]1O [Fludarabine Phosphate],1.2
5,Cc1cn(-c2cc(NC(=O)c3ccc(C)c(Nc4nccc(-c5cccnc5)n4)c3)cc(C(F)(F)F)c2)cn1 [Nilotinib],0.969
6,Nc1nc(F)nc2c1ncn2[C@@H]1O[C@H](CO)[C@@H](O)[C@@H]1O [Fludarabine],0.934
7,Cc1cn(-c2cc(NC(=O)c3ccc(C)c(Nc4nccc(-c5cnccn5)n4)c3)cc(C(F)(F)F)c2)cn1 [Radotinib],1.09
8,COc1cc2nccc(Oc3ccc(NC(=O)Nc4cc(C)on4)c(Cl)c3)c2cc1OC [Tivozanib],1.09
9,O=C(NC(Cc1cc(=O)[nH]c2ccccc12)C(=O)O)c1ccc(Cl)cc1 (centres undefined) [Rebamipide],1
10,Cn1cnc2c(F)c(Nc3ccc(Br)cc3F)c(C(=O)NOCCO)cc21 [Binimetinib],0.934
11,C=C(c1ccc(C(=O)O)cc1)c1cc2c(cc1C)C(C)(C)CCC2(C)C [Bexarotene],1.2
12,O=NN(CCCl)C(=O)NC1CCCCC1 [Lomustine],0.938
13,Cc1nc(Nc2ncc(C(=O)Nc3c(C)cccc3Cl)s2)cc(N2CCN(CCO)CC2)n1 [Dasatinib],0.513
14,O=C(O)C1CSCN1 (centres undefined) [Thioproline],1.17
15,CCCCc1nc2cc(/C=C/C(=O)NO)ccc2n1CCN(CC)CC [Pracinostat],0.747
16,COc1cc([C@@H]2c3cc4c(cc3[C@@H](O[C@@H]3O[C@@H]5CO[C@@H](C)O[C@H]5[C@H](O)[C@H]3O)C3COC(=O)C32)OCO4)cc(OC)c1O (some centres undefined) [Etoposide],0.798
17,Nc1c2ccccc2nc2ccccc12 [Aminacrine],0.915
18,O=C(/C=C/c1cccc(S(=O)(=O)Nc2ccccc2)c1)NO [Belinostat],0.737

row,SMILES,cell viability
1,COC(=O)N[C@@H](C)CNc1nccc(-c2cn(C(C)C)nc2-c2cc(Cl)cc(NS(C)(=O)=O)c2F)n1 [Encorafenib],0.972
2,CCc1cn([C@H]2C[C@H](O)[C@@H](CO)O2)c(=O)[nH]c1=O [Edoxudine],0.967
3,Nc1nc(Cl)nc2c1ncn2[C@H]1C[C@H](O)[C@@H](CO)O1 [Cladribine],0.592
4,COc1cc([C@H]2Oc3cc([C@H]4Oc5cc(O)cc(O)c5C(=O)[C@@H]4O)ccc3O[C@@H]2CO)ccc1O [Silibinin],0.948
5,CC1=C(/C=C/C(C)=C/C=C/C(C)=C/C(=O)O)C(C)(C)CCC1 [Tretinoin],0.953
6,CC(C)(S)[C@@H](N)C(=O)O [Artamine],1.08
7,CC1=C(CC(=O)O)c2cc(F)ccc2/C1=C\c1ccc(S(C)=O)cc1 (centres undefined) [Sulindac],0.963
8,C/C=C1/NC(=O)[C@H]2CSSCC/C=C/[C@H](CC(=O)N[C@H](C(C)C)C(=O)N2)OC(=O)[C@H](C(C)C)NC1=O [Romidepsin],0.0685 (active)
9,CC(COc1ccccc1)N(CCCl)Cc1ccccc1.Cl (centres undefined) [Phenoxybenzamine hydrochloride],1.13
10,Cn1nnc2c(C(N)=O)ncn2c1=O [Temozolomide],1.01
11,CN(C)CCOc1ccc(/C(=C(/CCCl)c2ccccc2)c2ccccc2)cc1 [Toremifene],0.904
12,COc1ccc(C[C@H](N)C(=O)N[C@H]2[C@@H](O)[C@H](n3cnc4c(N(C)C)ncnc43)O[C@@H]2CO)cc1.Cl.Cl [Puromycin dihydrochloride],0.467 (active)
13,CN(C)CCOc1ccc(/C(=C(/CCCl)c2ccccc2)c2ccccc2)cc1.O=C(O)CC(O)(CC(=O)O)C(=O)O [Toremifene citrate],0.992
14,CC(C)(CO)c1cc2cc(NC(=O)C3(c4ccc5c(c4)OC(F)(F)O5)CC3)c(F)cc2n1C[C@@H](O)CO,1.06
15,CC/C(=C(\c1ccc(O)cc1)c1ccc(OCCNC)cc1)c1ccccc1 [(E/Z)-Endoxifen],0.88
16,CCc1cnn2c(NCc3ccc[n+]([O-])c3)cc(N3CCCC[C@H]3CCO)nc12 [Dinaciclib],0.212 (active)
17,Cc1nc(Nc2ncc(C(=O)Nc3c(C)cccc3Cl)s2)cc(N2CCN(CCO)CC2)n1.O [Dasatinib monohydrate],0.506
18,Cc1cc(Nc2ncc(Cl)c(Nc3ccccc3S(=O)(=O)C(C)C)n2)c(OC(C)C)cc1C1CCNCC1,0.88
